# Experimental data as given in PubChem BioAssay AID2284143 (EPA ToxCast).
# Calls of active or inactive are those of the source. The calls were made as follows: active = hit-call score of the fitted dose curve at least 0.9, where 1 is the maximum; inactive = score below 0.9.
# Target: human Adenosine Receptor A2A, ADORA2A (gene 135) (UniProt P29274)
# Experiment: ERF_FR_GPCR_hADORA2A: Eurofins (ERF) G Protein-Coupled Receptor (GPCR) Radioligand Binding LeadHunter Assay for human Adenosine Receptor A2A Agonism, conducted at France lab site
# Protocol: ERF_FR_GPCR_hADORA2A is a biochemical, single-readout assay that uses extracted gene-proteins in a cell-free assay. Measurements were taken 2 hour after chemical dosing in a 96-well plate. See A2A Human Adenosine GPCR Binding (Agonist Radioligand) Assay, Cerep.ERF_FR_GPCR_hADORA2A is an assay component calculated from the ERF_FR_GPCR_hADORA2A assay. It is designed to measure radioligand binding using a type of binding reporter as detected by scintillation counting with radiometry technology.Data from the assay component ERF_FR_GPCR_hADORA2A was analyzed at the assay endpoint, ERF_FR_GPCR_hADORA2A, in the positive analysis fitting direction relative to DMSO as the negative control and baseline of activity. Using a type of binding reporter, gain-of-signal activity can be used to understand changes in binding as they relate to gene ADORA2A. To generalize the intended target to other relatable targets, this assay endpoint is annotated to the gpcr intended target family, where the subfamily is adenosine.
# Human cells are incubated for 60 minutes in room temprature, using [3H]CGS 21680 ligand at 6 Kd (nM) with NECA control inhibitor.Test Sample Requirements: Minimum for 1) Screen: 60 ul of 10 mM stock -OR- 1 mg (pre-weighed) for […] uM final testing. 2) Dose Response: 90 ul of 10 mM stock -OR- 1 mg (pre-weighed) for a top concentration at 10 uM.
# Sequence of human Adenosine Receptor A2A, ADORA2A (gene 135) (P29274 whole entry, looked up): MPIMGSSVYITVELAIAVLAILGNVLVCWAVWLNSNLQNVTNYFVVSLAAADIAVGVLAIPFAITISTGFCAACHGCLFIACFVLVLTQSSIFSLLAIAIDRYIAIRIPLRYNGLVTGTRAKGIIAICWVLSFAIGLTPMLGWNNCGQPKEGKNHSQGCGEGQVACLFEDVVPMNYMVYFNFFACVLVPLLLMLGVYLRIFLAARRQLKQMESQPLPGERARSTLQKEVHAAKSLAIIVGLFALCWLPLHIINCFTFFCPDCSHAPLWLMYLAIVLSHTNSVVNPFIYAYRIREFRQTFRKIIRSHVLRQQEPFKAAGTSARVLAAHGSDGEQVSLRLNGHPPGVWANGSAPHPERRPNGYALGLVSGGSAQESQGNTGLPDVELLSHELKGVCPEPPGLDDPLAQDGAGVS
row,SMILES,AC50
1,O=C(/C=C/c1ccc(O)cc1)CC(=O)/C=C/c1ccc(O)cc1,0.421 µM (active)
